Laboratory results taken from PubChem BioAssay (Tox21).
Values joined by “and” are separate entries in the source; they are usually repeats but may differ in a detail not shown here. Identical values can stand only once. A number with no mark means an inactive call. Inconclusive results are not listed. Where a call stands in place of a potency, no number is given. Active and inactive are the calls of the source. Unless noted, calls follow the shape of the full dose curve.

What was measured:
[1] = Nuclear factor erythroid 2-related factor 2/antioxidant responsive element (Nrf2/ARE) small molecule agonists: qHTS cell viability counter screen in human keratinocytes (AID 1919968; active = well fitted curve in the direction sought with a large enough effect in the repeat runs; an effect the other way counts as inactive or inconclusive; also: nearly all actives have a fitted effect of over 55% in size; also: potency is read from the fitted curve at half-maximal effect)
Outline: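 HaCaT ARE reporter line, 1,500 cells/well; 5 h settle, 37 C/5% CO2; cpd in DMSO pinned; 23 h exposure; CellTiter-Fluor, 1 h; fluorescence.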

[2] = Nuclear factor erythroid 2-related factor 2/antioxidant responsive element (Nrf2/ARE) small molecule agonists: luciferase reporter gene qHTS assay in human keratinocytes (AID 1919969); also: nearly all actives have a fitted effect of over 35% in size; also: potency is read from the fitted curve at half-maximal effect
[3] = target: Gonadotropin-releasing hormone receptor (Homo sapiens) (UniProt P30968); experiment: Human gonadotropin-releasing hormone receptor (GnRHR) small molecule agonists, calcium flux assay in GnRHR-HEK293 cells (AID 1920063); also: nearly all actives have a fitted effect of over 35% in size
Gonadotropin-releasing hormone receptor (Homo sapiens), sequence (P30968 whole entry, looked up): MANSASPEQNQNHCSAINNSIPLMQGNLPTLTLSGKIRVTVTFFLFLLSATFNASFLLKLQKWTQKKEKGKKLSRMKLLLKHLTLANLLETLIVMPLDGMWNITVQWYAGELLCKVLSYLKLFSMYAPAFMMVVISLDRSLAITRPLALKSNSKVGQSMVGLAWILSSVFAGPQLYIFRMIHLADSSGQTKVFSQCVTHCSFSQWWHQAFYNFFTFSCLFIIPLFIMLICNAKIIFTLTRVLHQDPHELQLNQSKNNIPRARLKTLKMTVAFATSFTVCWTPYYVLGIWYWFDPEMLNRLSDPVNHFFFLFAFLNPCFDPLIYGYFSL
Outline: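 GnRHR-HEK293, 1500 cells/well, 18 h 37 C/5% CO2; Ca dye 1 h 37 C; cpd pinned (DMSO), agonist mode; kinetic FL 480/540, 3 min, 1 s reads; 15 conc, n=3.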

[4] = target: KiSS-1 receptor (Homo sapiens) (UniProt Q969F8); experiment: Human kisspeptin (KISS1R) small molecule agonists, calcium flux assay in KISS1R-HEK293 cells (AID 1920064; active = well fitted curve in the direction sought with a large enough effect in the repeat runs; an effect the other way counts as inactive or inconclusive)
KiSS-1 receptor (Homo sapiens), sequence (Q969F8 whole entry, looked up): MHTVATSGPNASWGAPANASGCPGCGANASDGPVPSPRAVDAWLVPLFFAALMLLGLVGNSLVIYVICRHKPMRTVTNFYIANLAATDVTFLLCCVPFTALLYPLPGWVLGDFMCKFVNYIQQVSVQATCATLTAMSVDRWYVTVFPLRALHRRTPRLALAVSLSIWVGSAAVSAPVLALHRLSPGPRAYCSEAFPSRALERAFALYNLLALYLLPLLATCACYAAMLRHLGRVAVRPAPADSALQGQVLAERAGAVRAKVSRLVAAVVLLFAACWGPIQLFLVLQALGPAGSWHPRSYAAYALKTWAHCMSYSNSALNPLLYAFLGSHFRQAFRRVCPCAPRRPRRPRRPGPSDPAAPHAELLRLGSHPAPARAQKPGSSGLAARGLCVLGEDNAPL
Outline: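 Stable human KISS1R HEK293 line; 18 h plating, 37 C/5% CO2; calcium dye 1 h 37 C; compound pin transfer; kinetic fluorescence Ex/Em 480/540, 3 min.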

[5] = G protein-coupled receptor (GPCR) small molecule agonists, calcium flux assay: HEK293 wild type cell line counter screen (AID 1920065)
Outline: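 Kinetic fluorescence at Ex/Em 480/540, recorded every second over 3 min, served as the read-out after compound addition. Each compound was tested at 15 concentrations in triplicate on cells pre-loaded with calcium dye for 1 h.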

[6] = p53 small molecule agonists, cell-based qHTS assay with human liver microsomes (AID 1963577)
Outline: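 Fluorescence of the beta-lactamase reporter in p53RE-bla cells, detected with LiveBLAzer substrate (2 h, room temperature, dark), served as the read-out after 16 h compound exposure at 37 C with human liver microsomes and NADPH, each 0.5 mg/mL final.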

[7] = p53 small molecule agonists, cell-based qHTS assay with rat liver microsomes (AID 1963578)
Outline: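 Cells carrying a p53 response element–beta-lactamase reporter were plated and rested 5 h, then dosed with compound in DMSO plus rat liver microsomes and NADPH, each at 0.5 mg/mL final. After 16 h at 37 C, LiveBLAzer substrate was added for 2 h.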

[8] = p53 small molecule agonists, cell-based qHTS assay with rat liver microsomes: qHTS cell viability counter screen (AID 1963580); also: nearly all actives have a fitted effect of over 45% in size
Outline: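 p53RE-bla HCT-116 cells were exposed 16 h at 37 C to compounds with rat liver microsomes (0.5 mg/mL) and NADPH (0.5 mg/mL). Viability was measured in the same wells as ATP content by CellTiter-Glo luminescence.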

[9] = p53 small molecule agonists, cell-based qHTS assay: qHTS cell viability counter screen (AID 1963581); also: nearly all actives have a fitted effect of over 45% in size
Outline: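 HCT-116 p53RE-bla cells, 4,000/well, plated 5 h before compound pin transfer; 16 h at 37 C; bla substrate 2 h RT; then CellTiter-Glo, 30 min RT, luminescence.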

[10] = p53 small molecule agonists, cell-based qHTS assay (AID 1963582; active = well fitted activation curve with a large enough effect in the signal ratio in the repeat runs, not every such curve was filed as active; the % refers to the signal ratio)
Outline: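 Reporter line: p53RE-bla. Pre-incubation 5 h, 37 C, 5% CO2; compound (DMSO, pin tool) 16 h, 37 C; B/G FRET substrate 2 h RT; fluorescence intensity read.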

[11] = target: 5-hydroxytryptamine receptor 2A (Homo sapiens) (UniProt P28223); experiment: 5-hydroxytryptamine receptor 2A (HTR2A) small molecule antagonists, cell-based qHTS assay (AID 1963586); also: nearly all actives have a fitted effect of over 45% in size; also: potency is read from the fitted curve at half-maximal effect
5-hydroxytryptamine receptor 2A (Homo sapiens), sequence (P28223 whole entry, looked up): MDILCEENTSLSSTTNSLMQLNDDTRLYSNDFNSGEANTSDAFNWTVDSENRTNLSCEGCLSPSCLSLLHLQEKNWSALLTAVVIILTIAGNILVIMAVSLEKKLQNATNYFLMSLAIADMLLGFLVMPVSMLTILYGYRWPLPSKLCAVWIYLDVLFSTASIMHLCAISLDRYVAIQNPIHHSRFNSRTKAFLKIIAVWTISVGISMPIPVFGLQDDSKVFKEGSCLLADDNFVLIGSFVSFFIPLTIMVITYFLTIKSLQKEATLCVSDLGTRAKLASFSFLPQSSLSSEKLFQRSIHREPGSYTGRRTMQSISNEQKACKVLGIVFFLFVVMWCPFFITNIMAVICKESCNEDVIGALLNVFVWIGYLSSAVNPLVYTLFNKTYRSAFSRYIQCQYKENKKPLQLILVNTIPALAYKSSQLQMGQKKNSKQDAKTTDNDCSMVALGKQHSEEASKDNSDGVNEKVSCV
Outline: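 Antagonist-mode intracellular calcium assay: DOI (4 nM) added after 5 min compound pre-incubation at room temperature to dye-loaded HTR2A-CHO cells. Fluorescence followed for 3 min, sampled every second.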

[12] = target: 5-hydroxytryptamine receptor 2A (Homo sapiens) (UniProt P28223); experiment: 5-hydroxytryptamine receptor 2A (HTR2A) small molecule agonists, cell-based qHTS assay (AID 1963587); also: nearly all actives have a fitted effect of over 30% in size
Outline: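 CHO cells stably expressing human HTR2A, plated 18 h, loaded with calcium dye 1 h at 37 C. Agonist mode: compounds added and intracellular calcium fluorescence recorded kinetically for 2 min at 1 sec intervals.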

[13] = target: Muscarinic acetylcholine receptor M1 (Homo sapiens) (UniProt P11229); experiment: Cholinergic receptor muscarinic 1 (CHRM1) small molecule antagonists, cell-based qHTS assay (AID 1963588); also: nearly all actives have a fitted effect of over 40% in size; also: potency is read from the fitted curve at half-maximal effect
Muscarinic acetylcholine receptor M1 (Homo sapiens), sequence (P11229 whole entry, looked up): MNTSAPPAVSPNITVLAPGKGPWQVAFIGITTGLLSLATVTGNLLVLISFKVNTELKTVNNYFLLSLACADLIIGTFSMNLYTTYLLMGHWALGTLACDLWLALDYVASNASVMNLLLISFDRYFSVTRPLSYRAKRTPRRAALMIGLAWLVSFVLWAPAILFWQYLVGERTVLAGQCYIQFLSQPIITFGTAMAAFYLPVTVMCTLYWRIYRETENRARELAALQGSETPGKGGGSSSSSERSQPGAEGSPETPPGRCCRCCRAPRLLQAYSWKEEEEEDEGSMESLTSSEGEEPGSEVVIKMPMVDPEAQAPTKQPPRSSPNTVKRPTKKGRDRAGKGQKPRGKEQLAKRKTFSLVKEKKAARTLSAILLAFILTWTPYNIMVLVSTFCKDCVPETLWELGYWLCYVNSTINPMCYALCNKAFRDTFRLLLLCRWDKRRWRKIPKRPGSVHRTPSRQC
Outline: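 CHRM1-CHO calcium-flux assay, antagonist mode. Cells were seeded 18 h, dye-loaded 1 h at 37 C and given compound for 5 min at RT, then acetylcholine was added at 50nM. FDSS fluorescence was read 3 min; 15 concentrations, three runs.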

[14] = target: Muscarinic acetylcholine receptor M1 (Homo sapiens) (UniProt P11229); experiment: Cholinergic receptor muscarinic 1 (CHRM1) small molecule agonists, cell-based qHTS assay (AID 1963589); also: nearly all actives have a fitted effect of over 35% in size
Outline: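 Human M1 in stable CHO line; 18 h plating, 1 h dye load 37 C; cpd added (agonist mode); Ca2+ fluorescence kinetic read, 1 s intervals; 15 conc, 3 runs.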

[15] = cAMP Responsive Elements (CRE) small molecule agonists, cell-based qHTS assay (AID 1963590)
Outline: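 HEK 293T CRE-bla, 2,000 cells/well, 18 h preincubation 37 C/5% CO2; cpds (DMSO) pinned, 3 h; LiveBLAzer B/G FRET substrate, 2 h RT.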

[16] = cAMP Responsive Elements (CRE) small molecule antagonists, cell-based qHTS assay (AID 1963591; active = well fitted inhibition curve with a large enough effect in the signal ratio in the repeat runs, not every such curve was filed as active; the % refers to the signal ratio)
Outline: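 Beta-lactamase reporter read by FRET substrate (LiveBLAzer B/G) after 2 h at room temperature. CRE-bla HEK293T cells had received compound plus 0.25 uM (final) NKH477 for 3 h at 37 °C.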

[17] = target: Beta-2 adrenergic receptor (Homo sapiens) (UniProt P07550); experiment: Adrenergic beta2 receptor (ADRB2) small molecule antagonists, cell-based qHTS assay (AID 1963592); also: series mostly up to about 92 µM; nearly all actives have a fitted effect of over 50% in size
Beta-2 adrenergic receptor (Homo sapiens), sequence (P07550 whole entry, looked up): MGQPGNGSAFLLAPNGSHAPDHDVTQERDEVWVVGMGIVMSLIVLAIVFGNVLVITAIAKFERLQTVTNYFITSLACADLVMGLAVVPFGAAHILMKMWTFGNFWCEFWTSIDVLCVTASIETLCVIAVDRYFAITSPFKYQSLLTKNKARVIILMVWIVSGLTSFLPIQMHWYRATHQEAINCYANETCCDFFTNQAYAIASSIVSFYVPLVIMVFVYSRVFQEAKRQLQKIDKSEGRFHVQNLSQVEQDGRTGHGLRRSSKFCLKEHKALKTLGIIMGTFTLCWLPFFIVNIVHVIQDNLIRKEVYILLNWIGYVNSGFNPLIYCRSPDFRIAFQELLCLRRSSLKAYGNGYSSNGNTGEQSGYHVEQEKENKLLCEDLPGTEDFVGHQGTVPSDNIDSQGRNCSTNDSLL
Outline: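 Cells (CHO, stable ADRB2 overexpression) incubated 18-20hr at 37C; compounds added from DMSO; agonist mix (1nM isoproterenol, 100uM IBMX, 25uM Ro-20-1724) added; 0.5hr RT; d2-cAMP and anti-cAMP-cryptate added; 1hr RT; 665/615 nm read.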

[18] = target: D(2) dopamine receptor (Homo sapiens) (UniProt P14416); experiment: Dopamine D2 receptor (DRD2) small molecule agonists, cell-based qHTS assay (AID 1963594); also: nearly all actives have a fitted effect of over 35% in size
D(2) dopamine receptor (Homo sapiens), sequence (P14416 whole entry, looked up): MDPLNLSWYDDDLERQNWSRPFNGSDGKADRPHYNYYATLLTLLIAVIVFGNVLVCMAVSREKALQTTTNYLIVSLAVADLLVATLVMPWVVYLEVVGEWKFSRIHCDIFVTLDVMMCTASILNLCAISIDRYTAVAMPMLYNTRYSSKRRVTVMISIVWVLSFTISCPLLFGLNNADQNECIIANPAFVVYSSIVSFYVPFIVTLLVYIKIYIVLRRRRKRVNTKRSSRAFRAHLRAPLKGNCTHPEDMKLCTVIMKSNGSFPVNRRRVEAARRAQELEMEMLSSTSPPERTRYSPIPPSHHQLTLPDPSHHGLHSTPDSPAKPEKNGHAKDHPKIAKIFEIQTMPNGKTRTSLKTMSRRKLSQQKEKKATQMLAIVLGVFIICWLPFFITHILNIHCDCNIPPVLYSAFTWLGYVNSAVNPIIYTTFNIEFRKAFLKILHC
Outline: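 HEK293 cells stably expressing human DRD2, pre-treated with PDE inhibitor Ro20-1724 (0.1 mM final) and compound 10 min at room temperature, then stimulated with NKH477 (200nM […]) for 30 min. cAMP read by HTRF (665/620 nm).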

[19] = target: D(2) dopamine receptor (Homo sapiens) (UniProt P14416); experiment: Dopamine D2 receptor (DRD2) small molecule antagonists, cell-based qHTS assay (AID 1963595; active = well fitted inhibition curve with a large enough effect in the signal ratio in the repeat runs, with a control signal flat; the % refers to the signal ratio)
Outline: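 HEK293 cells stably expressing DRD2 were preincubated with 0.1 mM Ro20-1724, then with compound for 10 min at room temperature. Cells were stimulated with 200 nM NKH477 plus 12 nM quinpirole for 30 min, and cAMP was read by HTRF.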

Row | SMILES | Potency [1] | Potency [2] | Potency [3] | Potency [4] | Potency [5] | Potency [6] | Potency [7] | Potency [8] | Potency [9] | Potency [10] | Potency [11] | Potency [12] | Potency [13] | Potency [14] | Potency [15] | Potency [16] | Potency [17] | Potency [18] | Potency [19]
1 | O=C(O)CNc1ccccc1 | inactive | inactive | inactive | inactive | inactive | inactive | inactive | inactive | inactive | inactive | inactive | inactive | inactive | inactive | inactive | inactive | inactive | inactive | inactive
2 | CC[C@]1(O)C[C@@H]2CN(CCc3c([nH]c4ccccc34)[C@@](C(=O)OC)(c3cc4c(cc3OC)N(C)[C@H]3[C@@](O)(C(=O)OC)[C@H](OC(C)=O)[C@]5(CC)C=CCN6CC[C@]43[C@@H]65)C2)C1 | inactive | 211 nM (active) and 596 nM (active) | inactive | inactive | inactive | inactive | inactive | – | – | – | – | – | – | – | – | – | inactive | inactive | –
3 | NS(=O)(=O)c1ccccc1OC(F)(F)F | inactive | inactive | inactive | inactive | inactive | inactive | inactive | inactive | inactive | inactive | inactive | inactive | inactive | inactive | – | inactive | inactive | inactive | inactive
4 | CC[C@H](c1ccc(O)cc1)[C@@H](CC)c1ccc(O)cc1 | 54.5 µM (active) | inactive | inactive | inactive | inactive | inactive | inactive | inactive | inactive | inactive | 33.4 µM (active) and 14.5 µM (active) | inactive | 7.29 µM (active) | inactive | inactive | – | inactive | – | inactive
5 | COC(=O)c1c(Cl)c(Cl)c(C(=O)OC)c(Cl)c1Cl | inactive | 30.6 µM (active) | inactive | inactive | inactive | inactive | inactive | inactive | inactive | inactive | inactive | inactive | – | inactive | inactive | inactive | inactive | inactive | inactive
6 | CCCCC(CC)COCCO (stereo not given) | inactive | inactive | inactive | inactive | inactive | inactive | inactive | inactive | inactive | inactive | inactive | inactive | – | inactive | inactive | inactive | inactive | inactive | inactive
7 | CC(C)(CC(=O)O)C(=O)O | inactive | inactive | inactive | inactive | inactive | inactive | inactive | inactive | inactive | inactive | inactive | – | inactive | inactive | inactive | inactive | inactive | inactive | inactive
8 | CCCO | inactive | inactive | inactive | inactive | inactive | inactive | inactive | inactive | inactive | inactive | inactive | – | inactive | inactive | inactive | inactive | inactive | inactive | inactive
